From PubChem
KinaseGlo FLuc: Counterscreen for Luciferase (Kinase-Glo TM) Inhibition. 200,000 tested, 0.28% active. Kinase-Glo luciferase, ATP luminescence, 8 min. Luciferin 4-monooxygenase (Photuris pensylvanica), Q27757. Potency, µM (top dose mostly 38.3 µM), for the others: at the top dose activity change, negative = inhibition, hits mostly inhibitors; active = well fitted inhibition curve with a large enough effect; inconclusive = small, poorly fitted or top-dose-only effect; note: potency is the fitted concentration of half-maximal effect; nearly all actives have a fitted effect of over 60% in size
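Recombinant Kinase-Glo luciferase, 10 uM ATP (linear range), luciferin; imidazole pH 7.2 / KCl / MgCl2 / Tween / BSA buffer; 8 min RT; luminescence.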
PNC inhibitor: High Content Assay for Compounds that inhibit the Assembly of the Perinucleolar Compartment; PC3M PTB-GFP, PNC prevalence imaging, 16 h; hits give low values; activity change (PNC), negative = inhibition, % at 10 µM; 140,000 tested, 3.1% active;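 active = readout at or below -70, meaning at least 70% loss of cells showing the perinucleolar compartment, a nuclear body marking cancer cells; inconclusive = readout between -30 and a set limit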;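 note: plate controls were DMSO wells for no effect and camptothecin positive control wells for full effect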
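Read-out is percentage of cells bearing a perinucleolar compartment, from automated 20x imaging of fixed, Hoechst-stained PC3M PTB-GFP cells. Cells were seeded 4 h, then exposed 16 h to compound (23 nl of library stock) in duplicate plates.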
ALDH1A1 block: qHTS Assay for Inhibitors of Aldehyde Dehydrogenase 1 (ALDH1A1); 220,000 tested, 7.3% active; Aldehyde dehydrogenase 1A1 (Homo sapiens), P00352; Potency, µM (top dose mostly 75.3 µM), without a hit: at the top dose activity, negative = inhibition, hits mostly inhibitors; Purified ALDH1A1, NADH fluorescence, propionaldehyde substrate; AID 1030, 2008;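 note: potency is the fitted concentration of half-maximal effect; plate controls were no enzyme wells and a reference inhibitor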
Target sequence (P00352 whole entry, looked up): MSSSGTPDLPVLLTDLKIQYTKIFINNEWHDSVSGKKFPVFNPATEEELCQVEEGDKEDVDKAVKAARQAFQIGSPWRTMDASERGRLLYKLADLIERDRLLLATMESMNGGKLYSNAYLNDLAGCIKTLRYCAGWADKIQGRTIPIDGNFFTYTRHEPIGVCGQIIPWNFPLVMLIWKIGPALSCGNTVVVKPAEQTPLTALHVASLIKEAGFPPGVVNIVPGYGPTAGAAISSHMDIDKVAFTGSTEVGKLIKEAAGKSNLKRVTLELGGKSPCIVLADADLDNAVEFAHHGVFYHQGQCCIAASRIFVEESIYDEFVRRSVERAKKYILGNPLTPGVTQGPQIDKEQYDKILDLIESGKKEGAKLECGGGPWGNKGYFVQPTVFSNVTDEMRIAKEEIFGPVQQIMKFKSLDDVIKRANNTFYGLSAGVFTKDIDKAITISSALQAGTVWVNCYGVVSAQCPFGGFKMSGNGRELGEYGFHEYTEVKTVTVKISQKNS
Lamin A splicing: qHTS Assay for Modulators of Lamin A Splicing. 200,000 tested, 0.01% active. Potency, µM (series often up to 46.1 µM), inactives show top-dose ratio change, negative = inhibition, most hits filed as inhibitors. HeLa LMNA splicing GFP/RFP minigene ratio, 48 h. AID 1487, 2009; active = well fitted inhibition curve with a large enough effect in the signal ratio, with a control signal flat, not every such curve was filed as active; inconclusive = small, poorly fitted or top-dose-only effect, or effect the other way, or a change in a side signal; the % refers to the signal ratio; note: potency is the fitted concentration of half-maximal effect
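S3 HeLa cells stably expressing lamin A-EGFP splicing minigene plus DsRed2, 600 cells/well, 48 h compound exposure at 37C. Laser-scanning cytometry; analysed as GFP (500-530 nm)/RFP (575-640 nm) total intensity ratio; 0.5% DMSO vehicle.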
HPGD block: qHTS Assay for Inhibitors of HPGD (15-Hydroxyprostaglandin Dehydrogenase); 15-hydroxyprostaglandin dehydrogenase [NAD(+)] (Homo sapiens), P15428; purified HPGD, NADH fluorescence kinetic, PGE2 substrate; Potency, µM, for inactives: at the top dose activity change, negative = inhibition, usual class: inhibitors; 150,000 tested, 4.3% active; AID 894, 2007; note: potency is the fitted concentration of half-maximal effect
Target sequence (P15428 whole entry, looked up): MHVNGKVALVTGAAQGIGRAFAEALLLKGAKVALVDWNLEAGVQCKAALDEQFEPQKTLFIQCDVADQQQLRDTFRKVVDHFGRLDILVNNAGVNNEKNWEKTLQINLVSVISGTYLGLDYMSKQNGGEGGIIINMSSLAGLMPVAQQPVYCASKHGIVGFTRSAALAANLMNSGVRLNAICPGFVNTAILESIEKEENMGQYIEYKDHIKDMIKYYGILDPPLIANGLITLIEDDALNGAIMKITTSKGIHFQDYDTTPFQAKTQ
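20 nM HPGD preincubated 15 min at room temperature with compound in 50 mM Tris-HCl pH 8, 0.01% Tween 20. Started with 1 mM NAD+ and 30 uM prostaglandin E2; NADH fluorescence (360/450 nm) read 5 times over 30-s intervals, last minus first.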
* marks the source's active call; other numbers are inactive results; [ ] = another dose, or the depositor's remark. Compounds with a hit are over-represented: about 10% of the library has one in this group of screens. Unless noted, calls come from the whole dose curve; as a rule, active = well fitted inhibition curve with a large enough effect (not every such curve was filed as active); inconclusive = small, poorly fitted or top-dose-only effect, or another doubt; inactive = no such curve, though single readings can be large or run the other way. Unless noted, % is set by controls: 0 for no effect and ±100 for the full control effect.

How did COc1ccccc1NC(CC(=O)c1ccccc1)C(=O)OCC(=O)c1ccc(F)cc1 (stereo not drawn) do in these assays?
KinaseGlo FLuc: 5.2%; PNC inhibitor: -24.3; ALDH1A1 block: 12.6µM*; Lamin A splicing: -12.3%; HPGD block: -3.1%

Results for CC1CCN(S(=O)(=O)c2ccc3c(c2)N(CC(=O)O)C(=O)CO3)CC1 ?
Lamin A splicing: -8.2%[46 µM]

Results for O=C1C=CC2=C3c4cc(O)c(O)cc4C[C@@]3(O)COC2=C1 ?
KinaseGlo FLuc: -1.6%; ALDH1A1 block: -0.6%; HPGD block: 11.2µM*

What do the screens show for `O=C(CCc1nc(-c2ccccc2)no1)NCc1ccco1`?
KinaseGlo FLuc: -9.7%; PNC inhibitor: -5.0; ALDH1A1 block: inconclusive; Lamin A splicing: inconclusive; HPGD block: inconclusive

How did Cc1ccccc1-n1nnnc1Sc1nnnn1-c1ccccc1 do in these assays?
KinaseGlo FLuc: -2.0%; PNC inhibitor: 0.2; ALDH1A1 block: 25.1µM*; Lamin A splicing: inconclusive; HPGD block: -1.4%

Results for COc1ccc(C(=O)N2CCC3(CC2)CN(Cc2ccc(C#N)cc2)C3)cc1 ?
KinaseGlo FLuc: -2.0%; ALDH1A1 block: -0.9%; HPGD block: -8.6%

Results for Nc1c(S(=O)(=O)O)cc(Nc2ccc(Nc3nc(Cl)nc(Nc4ccc(S(=O)(=O)O)cc4)n3)c(S(=O)(=O)O)c2)c2c1C(=O)c1ccccc1C2=O ?
KinaseGlo FLuc: inconclusive; ALDH1A1 block: -9.9%; Lamin A splicing: inconclusive; HPGD block: 15.8µM*

How did Cc1cc(C)cc(-n2ccnc2SCC(=O)Nc2ccc3c(c2)OCCO3)c1 do in these assays?
KinaseGlo FLuc: 1.9%; PNC inhibitor: -85.4*; ALDH1A1 block: inconclusive; Lamin A splicing: -19.0%; HPGD block: -10.7%

What do the screens show for `Cc1ccc2[nH]c3c(=O)n(CC(=O)NCCCN4CCN(c5ccc(F)cc5)CC4)ncc3c2c1`?
Lamin A splicing: 2.3%[46 µM]

What do the screens show for `O=C(O)[C@H]1CN[C@H](C(=O)O)C1`?
KinaseGlo FLuc: 2.5%; ALDH1A1 block: -6.1%; HPGD block: -5.2%

What do the screens show for `CCOc1cc(C(=O)CCC(=O)OCC(=O)N2c3ccccc3NC(=O)C2(C)C)ccc1O`?
KinaseGlo FLuc: 1.7%; PNC inhibitor: -21.3; ALDH1A1 block: 14.1µM*; Lamin A splicing: 15.0%; HPGD block: -9.6%

What do the screens show for `CCN(c1ccc(C)cc1C)S(=O)(=O)c1nnc(NC(=O)c2ccc(F)cc2)s1`?
Lamin A splicing: 9.6%[46 µM]

What do the screens show for `CCN(CCCNC(=O)c1c(C)cc(=O)oc1C)c1cccc(C)c1`?
KinaseGlo FLuc: 3.2%; PNC inhibitor: 8.5; ALDH1A1 block: 10µM*; Lamin A splicing: -2.6%; HPGD block: -18.3%

What do the screens show for `CCOc1cccc(-c2nnc(SCC(=O)Nc3ccc(OC)c(OC)c3)n2N)c1`?
KinaseGlo FLuc: 10.1%; PNC inhibitor: -108.0*; ALDH1A1 block: -2.9%; Lamin A splicing: 6.5%; HPGD block: -3.4%

What do the screens show for `O=C(O)c1cc(N=Cc2ccccc2O)cc(C(=O)O)c1`?
KinaseGlo FLuc: -6.6%[7.66 µM]; ALDH1A1 block: -15.6%[13.5 µM]; HPGD block: -23.9%

What do the screens show for `Oc1ccc(Cl)cc1C1=Nc2ccccc2N=C(c2ccco2)C1`?
KinaseGlo FLuc: 0.8%; PNC inhibitor: -100.0*; ALDH1A1 block: 7.3%; Lamin A splicing: 11.8%; HPGD block: -13.4%

How did CCCCCCCNC(=O)c1ccc(N2CCC3(CC2)OCCO3)c([N+](=O)[O-])c1 do in these assays?
KinaseGlo FLuc: -0.7%; PNC inhibitor: -119.3*; ALDH1A1 block: 25.1µM*; Lamin A splicing: inconclusive; HPGD block: -13.6%

Results for COC(=O)c1ccc(NC(=O)C2CCCN2S(=O)(=O)c2ccc(C)cc2)cc1 (stereo not drawn) ?
KinaseGlo FLuc: 0.2%; PNC inhibitor: -119.3*; ALDH1A1 block: 11.0%; Lamin A splicing: -3.8%; HPGD block: -3.4%

What do the screens show for `Cc1oc2cc(O)cc(C)c2c(=O)c1-c1cnn(-c2ccccc2)c1`?
KinaseGlo FLuc: 0.8%; PNC inhibitor: -115.3*; ALDH1A1 block: inconclusive; Lamin A splicing: 12.6%; HPGD block: inconclusive

Results for CCOc1ccccc1NC(=O)c1sc2nc3n(c(=O)c2c1C)CCCCC3 ?
Lamin A splicing: -9.8%[46 µM]

What do the screens show for `CC(OC(=O)c1ccco1)C(=O)NC1CCCCC1` (stereo not drawn)?
KinaseGlo FLuc: -0.9%; PNC inhibitor: -18.4; ALDH1A1 block: 3.3%; Lamin A splicing: -5.4%; HPGD block: 14.1µM*

What do the screens show for `Cc1ccc(OCC2Cn3c(nc4c3c(=O)[nH]c(=O)n4C)O2)cc1` (stereo not drawn)?
KinaseGlo FLuc: -2.5%; PNC inhibitor: -103.4*; ALDH1A1 block: 15.5%; Lamin A splicing: -7.3%; HPGD block: -5.7%

How did COc1ccc(C2=C(Nc3ccc(F)cc3)c3ccccc3C2=O)cc1 do in these assays?
KinaseGlo FLuc: -2.6%; PNC inhibitor: -12.7; ALDH1A1 block: inconclusive; Lamin A splicing: inconclusive; HPGD block: 25.1µM*

Results for O=c1c2ccccc2nnn1Cc1nnc(-c2ccccc2Br)o1 ?
KinaseGlo FLuc: -0.7%; PNC inhibitor: inconclusive; ALDH1A1 block: inconclusive; Lamin A splicing: -2.0%; HPGD block: 28.2µM*

Results for O=C(Nc1nc2ccc3ccccc3c2s1)c1ccc(N2CCCCC2)c([N+](=O)[O-])c1 ?
KinaseGlo FLuc: 2.3%; PNC inhibitor: inconclusive; ALDH1A1 block: 4.7%; Lamin A splicing: inconclusive; HPGD block: -6.2%

Results for NC(=O)c1ccc(N2CCN(c3ccc(O)cc3)CC2)c([N+](=O)[O-])c1 ?
KinaseGlo FLuc: -1.6%; ALDH1A1 block: 15.8µM*; Lamin A splicing: inconclusive

Results for COC(=O)C1=C(C)OC(N)=C(C#N)C1c1cc2cccc(C)c2nc1Cl (stereo not drawn) ?
KinaseGlo FLuc: 3.3%; ALDH1A1 block: 28.2µM*

How did O=C(NCCN1CCOCC1)C1CCC(CNS(=O)(=O)c2ccccc2)CC1 (stereo not drawn) do in these assays?
KinaseGlo FLuc: 2.0%; PNC inhibitor: 14.1; ALDH1A1 block: 12.6µM*; Lamin A splicing: -6.3%; HPGD block: -11.7%

What do the screens show for `CC(=O)c1cccc(NC(c2ccc(F)cc2)c2nnc(-c3ccccc3)o2)c1` (stereo not drawn)?
Lamin A splicing: -16.5%[46 µM]

Results for Cc1ccccc1-n1c(C)cc(/C=N/NC(=O)c2ccncc2)c1C ?
KinaseGlo FLuc: -3.8%; PNC inhibitor: -3.3; ALDH1A1 block: 31.6µM*; Lamin A splicing: 10.0%; HPGD block: -17.4%

Results for N#CC1=C2SCN(c3ccc(F)cc3)CN2C(=O)CC1c1cccc(F)c1 (stereo not drawn) ?
KinaseGlo FLuc: -1.8%; PNC inhibitor: 29.2; ALDH1A1 block: 1.89µM*; Lamin A splicing: -5.2%; HPGD block: 5.62µM*

Results for CC(=O)Nc1ccc(OC[C@@H](O)CNC(C)C)cc1 ?
KinaseGlo FLuc: -0.2%; ALDH1A1 block: 2.0%; Lamin A splicing: inconclusive; HPGD block: 1.0%

What do the screens show for `CC(=O)c1cccc(OCC(=O)c2cc(C)n(-c3cc(C)on3)c2C)c1`?
KinaseGlo FLuc: 8.2%; PNC inhibitor: inconclusive; ALDH1A1 block: 7.0%; Lamin A splicing: inconclusive; HPGD block: -18.9%

Results for COc1cccc(NC(=O)Cc2nc(-c3ccccc3)sc2-c2ccc(C)cc2)c1 ?
KinaseGlo FLuc: -2.4%; PNC inhibitor: 80.5; ALDH1A1 block: 25.1µM*; Lamin A splicing: inconclusive; HPGD block: inconclusive
